Measured values published in PubChem BioAssay.

target: NADPH oxidase 2 (Homo sapiens) (UniProt P04839); experiment: NOX2-dependent H2O2 signal modulators, primary screen, NOX inhibitor project, cell-based, HEK293-NOX2, PMA-stimulated, Amplex Red fluorescence (AID 1159); conditions: 45 min, higher = more signal, called active from +8 up or from −8 down; further: test concentration not given here
Sequence (P04839 whole entry, looked up): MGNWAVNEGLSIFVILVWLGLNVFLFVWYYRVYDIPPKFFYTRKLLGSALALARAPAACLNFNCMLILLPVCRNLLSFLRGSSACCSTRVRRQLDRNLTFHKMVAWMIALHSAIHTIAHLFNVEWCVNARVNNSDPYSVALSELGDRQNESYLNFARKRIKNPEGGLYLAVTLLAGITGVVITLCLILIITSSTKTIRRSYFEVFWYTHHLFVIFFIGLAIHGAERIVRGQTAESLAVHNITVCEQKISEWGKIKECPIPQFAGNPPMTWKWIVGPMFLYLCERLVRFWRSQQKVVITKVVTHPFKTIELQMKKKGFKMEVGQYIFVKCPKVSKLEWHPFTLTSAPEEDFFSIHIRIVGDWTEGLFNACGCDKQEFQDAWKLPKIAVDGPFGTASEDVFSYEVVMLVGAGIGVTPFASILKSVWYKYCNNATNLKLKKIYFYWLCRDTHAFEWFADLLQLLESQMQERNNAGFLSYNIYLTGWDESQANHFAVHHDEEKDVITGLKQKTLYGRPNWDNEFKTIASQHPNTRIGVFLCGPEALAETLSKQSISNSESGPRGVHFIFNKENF

z-score, inactive:
CN1C(=O)[C@]2(CCC(=O)OC(C)(C)C)N=C(c3ccc(OCCCO)cc3)O[C@@H]2c2ccccc21 -2.09, CC(c1ccccc1)C(O)C1C=CC2C(=O)N(c3ccccc3)C(=O)C2N1Nc1ccc(C#N)cc1 (stereo unspecified) -1.9, COCCOC(=O)N1C(=O)[C@@]2(c3cc(C#CCCO)ccc31)[C@H](C(=O)N1CCN(c3ncccn3)CC1)[C@H]1C(=O)O[C@H](c3ccccc3)[C@H](c3ccccc3)N1[C@@H]2c1ccc(O)cc1 1.69, C#CCN(C/C=C/c1ccccc1)[C@H](CO[Si](C)(C)C(C)(C)C)c1ccccc1 1.64, NCCCC[C@@H]1NC(=O)[C@H]2C[C@@H](C(=O)O)[C@@H](c3cccc(OCCO)c3)N2C1=O 2.14, [N-]=[N+]=NCc1ccccc1C[C@]1(C(=O)N2CCCCC2)N=C(c2ccc(OCCCO)cc2)O[C@H]1c1ccccc1 -1.16, CCCCC(=C=CC[C@H](O)c1ccc(OCCO)cc1)C[C@H](O)c1ccccn1 1.26, CN(C)C(=O)[C@@]1(CCS(=O)(=O)c2ccccc2)N=C(c2ccc(OCCCO)cc2)O[C@H]1c1ccccc1N=[N+]=[N-] -2.01, [N-]=[N+]=NCc1ccccc1[C@@H]1OC(c2ccc(OCCCO)cc2)=N[C@]1(Cc1ccccc1)C(=O)NCc1ccccc1 -3.27, O=C(NCCO)C1=C[C@H](Oc2ccccc2I)[C@@H](O)[C@H](NCc2ccc(F)cc2)C1 0.71, COc1ccc([Si](C)(C)[C@@H]2[C@@H](CC(=O)N(CCO)Cc3ccccc3)O[C@]3(C(=O)N(Cc4ccc(N5CCC5=O)cc4)c4ccccc43)[C@H]2C)cc1 1.53, O=C1NC(=O)C2C1C=CC(C(O)c1cccc(O)c1)N2Nc1ccc(Cl)cc1Cl (stereo unspecified) -0.897, CC(C)C[C@@H]1NC(=O)C([C@@H](C)OCc2ccccc2)NC(=O)[C@@]23C(=O)N[C@@H](Cc4ccccc4)C2[C@H](C)[C@@]2(C)O[C@H]2C3/C=C/CC/C=C/CNC1=O (stereo partly specified) 0.681, COc1ccc([Si](C)(C)[C@H]2[C@H](CCO)O[C@@]3(C(=O)N(Cc4ccc(N5CCOC5=O)cc4)c4ccccc43)[C@@H]2C)cc1 -0.372, COc1ccc(CCNC(=O)[C@@]2(Sc3ccc(C)cc3)CC(=O)N(Cc3cc(C(F)(F)F)cc(C(F)(F)F)c3)[C@@H]2c2ccc(CO)cc2)cc1 -0.626, CCCCC(O)C1C=CC2C(=O)NC(=O)C2N1Nc1ccc(Cl)cc1Cl (stereo unspecified) -0.461, CO[C@H]1O[C@H](CO)[C@@H](OC(=O)Nc2ccc3c(c2)OCO3)[C@@H]2OC(=O)[C@@H](Cc3ccccc3)C/C=C/C[C@H](Cc3ccccc3)C(=O)O[C@@H]12 -0.895, CN(C)C(=O)[C@]1(Cc2ccccc2CN=[N+]=[N-])N=C(c2ccc(OCCCO)cc2)O[C@@H]1c1ccccc1N=[N+]=[N-] -1.25, O=C1OCCC=C[C@H]2OC34C=CCN(CCN5CCOCC5)C(=O)[C@H]3N(CCCO)C(=O)[C@@H]4C12 (stereo partly specified) -0.433, C=CCNC(=O)[C@@H]1[C@H]2C(=O)O[C@H](c3ccccc3)[C@H](c3ccccc3)N2[C@H](c2ccccc2OCCO)[C@@]12C(=O)N(C(=O)OCCOC)c1ccc(C#CCCO)cc12 1.57, C=CCC(OC(C)=O)[C@@H]1[C@@H](N(Cc2cccc3ccccc23)C(=O)c2cccc3ccccc23)c2cc(OCCCO)ccc2N1C(=O)Cc1ccc2ccccc2c1 (stereo partly specified) -1.93, C=C(COC)/C(=C/C[C@@H](OC(C)=O)c1ccccc1OCCO)c1cc(C(=O)OC)ccc1OC 0.857, COCC(=C=CC[C@@H](O)c1cccc(OCCO)c1)C[C@@H](O)COCc1ccccc1 -0.0404, CCCCC=C[C@@H](NC(=O)c1ccc(C(F)(F)F)cc1)c1ccccc1 -1.51, COC(=O)[C@]1(CO)N=C(c2ccc(OCCCO)cc2)O[C@@H]1c1ccccc1CN=[N+]=[N-] -0.259, COC(=O)[C@@]1(Cc2ccc(OC)cc2)[C@H]2c3cc(C(=O)N4CCCC4)n(CCc4ccc(OC)c(Br)c4)c3C[C@H]2CN1C(=O)c1ccccc1 0.798, COCCOC(=O)N1C(=O)[C@@]2(c3cc(C#CCC(C(=O)OC)C(=O)OC)ccc31)[C@H](C(=O)N1CCc3cc(OC)c(OC)cc3C1)[C@H]1C(=O)O[C@H](c3ccccc3)[C@H](c3ccccc3)N1[C@@H]2c1ccc(O)cc1 1.91, CCC(CC)C(O)C1C=CC2C(=O)N(C)C(=O)C2N1N1CCCCC1 (stereo unspecified) -0.893, COc1cc2c(cc1O)C(c1ccc(CN3CCCC3)cc1)N(Cc1ccc([N+](=O)[O-])o1)CC2 (stereo unspecified) -3.89, COc1cc(OC)c(C(O)C2C=CC3C(=O)N(c4ccccc4)C(=O)C3N2Nc2ccccc2F)cc1Br (stereo unspecified) -1.32, NC(=O)N1C(=O)C2C(C1=O)C1C=C(CCCO)C2C(c2ccc(CN3CCCC3)cc2)N1Cc1cccc(OC(F)(F)F)c1 (stereo unspecified) -1.4, CC(C)C[C@H]1NC(=O)[C@@]23C(=O)N[C@@H](Cc4ccccc4)C2[C@H](C)[C@@]2(C)O[C@H]2C3/C=C/C/C=C\CNC(=O)[C@@H]2CCCN2C1=O (stereo partly specified) 0.708, COC(=O)[C@@]1(Cc2ccc(F)cc2)[C@H]2c3cc(C(=O)N(C)C)n(CCn4cc([N+](=O)[O-])nc4C)c3C[C@H]2CN1C(=O)c1ccccc1 0.762, C=CC[C@]1(C(=O)NCCCOC)N=C(c2ccc(OCCCO)cc2)O[C@H]1c1ccccc1 -2.35, COCCOC(=O)N1C(=O)[C@@]2(c3cc(C#CC4=CCCCC4)ccc31)[C@H](c1ccccc1OCCO)N1[C@H](c3ccccc3)[C@H](c3ccccc3)OC(=O)[C@H]1[C@@H]2C(N)=O 1.77, CC(C)C[C@@H]1NC(=O)[C@@]23C(=O)N[C@@H](Cc4ccccc4)C2[C@H](C)[C@@]2(C)O[C@H]2C3/C=C/C/C=C\CNC(=O)[C@@H](CC(C)C)NC1=O (stereo partly specified) 0.063
